From PubChem
Most compounds without a hit are left out; they make up all but 0.56% or so of the library.
PvdQ acylase: blocks Pseudomonas aeruginosa PvdQ acylase activity; purified PvdQ acylase, fluorescence plate reader; inhibition, % at 10 µM; actives 0.063% (n = 340,000); AID 488965; in the data active = inhibition above about 30%, passing the limit was not always enough;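 note: 0% = vehicle neutral wells and 100% = reference inhibitor wells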
ERp5 block: ERp5 (human) disulfide isomerase inhibition; actives 0.05% (n = 350,000); ERp5 insulin aggregation, absorbance 650 nm, 90 min; inhibition, % at 9.99 µM; Q15084;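 active = mean replicate inhibition above about 25%, with every replicate also reaching it, limit read from the data, passing the limit was not always enough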
Glyco luc inh: N-linked glycosylation inhibition. D54 ERlucT glycosylation luciferase reporter, 24 h; percent of 100 nM tunicamycin response. actives 0.23% (n = 360,000). reporter increase, % at 12.5 µM;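 active = mean luciferase reporter signal, scaled so untreated is 0 and the glycosylation-blocking control 100, at or above a set limit in every replicate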;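 note: luciferase carries N-glycosylation sites so blocking glycosylation raises the light; 0% = median of neutral control wells and 100% = median of 100 nM tunicamycin wells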
Vif imaging: inhibitors of HIV Vif. inhibition, % at 7.49 µM. actives 0.35% (n = 340,000). HEK293T cells, Vif self-association by quenched fluorescence, imaging, 24 h; in the data active = inhibition above about 50%, passing the limit was not always enough
PDI turbidity: PDI (human) enzyme inhibition; inhibition, % at 10 µM; actives 0.052% (n = 350,000); AID 588391; PDI insulin aggregation turbidity, A650, 90 min; P07237;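 active = mean inhibition across replicates of 30% or more, whatever share of single replicates reach that level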
* = called active by the depositor.

What do the screens show for `CSc1nc(SCC(=O)O)c2sc3nc(-c4ccccc4)c4c(c3c2n1)CCC4`?
PvdQ acylase: -2.7; ERp5 block: 3.3; Glyco luc inh: -0.1; Vif imaging: -2.8; PDI turbidity: 52.5*

How did COC(=O)C[C@@H]1C[C@H]2c3cc(NC(=O)Cc4ccncc4)ccc3O[C@H]2[C@H](CO)O1 do in these assays?
ERp5 block: -6.5

How did Cc1ccc2nc(-c3cccc(Br)c3)c(Cc3cccc(Cl)c3)n2c1 do in these assays?
ERp5 block: 25.3*; Glyco luc inh: -1.7

How did CC#CCN1c2ccccc2[C@]23C[C@@H](C(=O)OC)N(C(=O)c4cc(C)oc4C)C2=NC(C(=O)OC)=C(C(=O)OC)[C@H]13 do in these assays?
PvdQ acylase: -10.8; ERp5 block: -0.2; Glyco luc inh: 33.5*; Vif imaging: -1.3; PDI turbidity: -1.7

Results for CCC1Nc2ncnc(N3CCN(c4ccccn4)CC3)c2N(Cc2ccc(Cl)cc2)C1=O (stereo not drawn) ?
PvdQ acylase: 0.8; ERp5 block: 3.7; Glyco luc inh: 1.3; Vif imaging: 3.5; PDI turbidity: -1.6

What do the screens show for `CCN(C(=O)c1ccc(NC(=O)c2ccco2)cc1)c1ccccc1`?
PvdQ acylase: -11.4; ERp5 block: -1.1; Glyco luc inh: -3.8; Vif imaging: -5.1; PDI turbidity: 1.4

Results for Nc1ccccc1NC(=O)c1ccccc1N ?
PvdQ acylase: -11.6; Glyco luc inh: 1.4; PDI turbidity: 5.8
